About 83,000 compounds went through this panel and 20% of them were active in at least one assay; those are over-represented in the sample as a whole.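 Plates (96-well) were seeded with cells, treated with compound at one concentration, and incubated for 48 hours before percent growth was determined.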 Values without a mark were called inactive. Calls of active or inactive are those of the source. The calls were made as follows: active = growth percent below 10; inactive = the rest.
Legend:
Experiment in all cases: NCI-60 one-dose screen, 48 h (100 = growth as untreated, 0 = no growth, -100 = all killed)
[1] = tested on: K-562 leukemia; conditions: 10 µM unless noted
[2] = tested on: MALME-3M melanoma; conditions: 10 µM unless noted
[3] = tested on: RXF 393 renal; conditions: 10 µM unless noted
[4] = tested on: SF-295 CNS; conditions: 10 µM unless noted
[5] = tested on: SNB-75 CNS; conditions: 10 µM unless noted
[6] = tested on: SNB-19 CNS; conditions: 10 µM unless noted
[7] = tested on: U251 CNS; conditions: 10 µM unless noted
[8] = tested on: SK-MEL-2 melanoma; conditions: 10 µM unless noted
[9] = tested on: A498 renal; conditions: 10 µM unless noted
[10] = tested on: HL-60(TB) leukemia; conditions: 10 µM unless noted
[11] = tested on: CCRF-CEM leukemia; conditions: 10 µM unless noted
[12] = tested on: SR leukemia; conditions: 10 µM
[13] = tested on: OVCAR-8 ovarian; conditions: 10 µM unless noted
[14] = tested on: OVCAR-5 ovarian; conditions: 10 µM unless noted
[15] = tested on: OVCAR-4 ovarian; conditions: 10 µM unless noted
[16] = tested on: SK-OV-3 ovarian; conditions: 10 µM unless noted
[17] = tested on: IGROV1 ovarian; conditions: 10 µM
[18] = tested on: M14 melanoma; conditions: 10 µM unless noted
[19] = tested on: BT-549 breast; conditions: 10 µM
[20] = tested on: MDA-MB-435 melanoma; conditions: 10 µM unless noted

SMILES	growth [1]	growth [2]	growth [3]	growth [4]	growth [5]	growth [6]	growth [7]	growth [8]	growth [9]	growth [10]	growth [11]	growth [12]	growth [13]	growth [14]	growth [15]	growth [16]	growth [17]	growth [18]	growth [19]	growth [20]
COc1ccc(C2SCC(=O)Nc3c2c(C)nn3-c2nc3ccc(C)cc3s2)cc1O (centres undefined)	9.45% (active)	43.5%	50.2%	32.4%	32.6%	53.8%	31.3%	-1.24% (active)	40.9%	3.8% (active)	27.6%	9.81% (active)	50.7%	67.2%	72.7%	44.2%	52.7%	–	–	–
O=C1c2ccccc2C(=O)N1[N+](=O)[O-]	105%	89.4%	103%	103%	103%	6.79% (active)	93.2%	104%	93.6%	113%	90%	95.4%	100%	112%	109%	114%	109%	105%	110%	110%
CC[CH2][Pb]([CH2]CC)([CH2]CC)[O]C(=O)C(F)(F)F	2.17% (active)	-89.2% (active)	-73.9% (active)	-87.6% (active)	-99.9% (active)	–	-87.4% (active)	-87.7% (active)	-97.6% (active)	-29.7% (active)	–	–	-69.4% (active)	-99% (active)	-97.4% (active)	-74.6% (active)	-78.8% (active)	-91.6% (active)	-95.3% (active)	-97.1% (active)
c1ccc([As]=[As]c2ccccc2)cc1 (centres undefined)	-60.2% (active)	-84.5% (active)	-80.3% (active)	43.8%	14.3%	20.5%	-98.7% (active)	–	-48.5% (active)	-50.4% (active)	–	-47.5% (active)	-22.4% (active)	-7.9% (active)	7.07% (active)	27.5%	-84.1% (active)	-30.2% (active)	-96.5% (active)	-37.6% (active)
CC1CC=CCC12C(=O)NC(=S)NC2=O (centres undefined)	94.2%	105%	106%	99%	81.4%	–	94.9%	131%	72.9%	136%	82.6%	–	104%	103%	105%	104%	117%	114%	110%	106%
O=C(Nc1ccc(S(=O)(=O)F)cc1)Oc1ccccc1	100%	101%	95.3%	96.8%	85.5%	97.6%	96.8%	107%	97.6%	105%	88.1%	99.9%	–	102%	97%	102%	99.1%	–	98.2%	99.9%
CC(/C=N/N=C(N)N)=N/N=C(N)N	82.1%	–	–	93.6%	–	87.3%	89.6%	14.8%	90.2%	84.5%	90.1%	78.4%	77.8%	84.4%	91.9%	97.2%	–	92.4%	–	100%
COP(=S)(OC)Oc1ccc(SC)c(C)c1	99.6%	105%	107%	91.5%	89.6%	109%	100%	103%	94.3%	–	113%	–	–	93.2%	–	100%	99.7%	101%	83.9%	100%
Nc1nc(N)c(-c2ccc(Cl)c(Cl)c2)c(/C=C/c2ccc(S(=O)(=O)F)cc2)n1	53.4%	86.9%	90.6%	–	78.4%	–	89.1%	86.3%	87.7%	91.9%	58.7%	76.3%	81.6%	80.8%	100%	97.2%	89.3%	89.4%	94.6%	87.5%
Cc1cc(CCl)c(C)cc1CCl	63.8%	82.9%	93.3%	25.7%	48.4%	51%	40.2%	70.1%	84.6%	15.3%	19.7%	11.9%	61.7%	141%	83.4%	73.9%	26.4%	45.1%	68.8%	76.5%
OB([O][Hg][c]1ccccc1)[O][Hg][c]1ccccc1	-32.5% (active)	-88.1% (active)	-94.3% (active)	-32.1% (active)	-56% (active)	5.87% (active)	-82.4% (active)	-74.9% (active)	-31.2% (active)	-53.3% (active)	–	-15.2% (active)	-97.1% (active)	–	7.38% (active)	-62.7% (active)	-54.3% (active)	-80.9% (active)	-91.5% (active)	-84% (active)
FC(F)=C(F)c1ccccc1	89.2%	101%	112%	96.5%	88.8%	103%	103%	98.5%	100%	90.8%	80.3%	80.4%	104%	–	111%	97.5%	99%	96.7%	96%	104%
C[CH2][Pb]([CH2]C)([CH2]C)[O]C(=O)COc1ccccc1	4.92% (active)	21.8%	7.08% (active)	-62.3% (active)	4.45% (active)	–	-1.93% (active)	-0.355% (active)	-2.32% (active)	-48.1% (active)	–	–	9.05% (active)	–	14.8%	4.72% (active)	2.01% (active)	14.6%	-11.4% (active)	-31.9% (active)
C[As](=O)(O)c1ccc(C(=O)O)cc1	122%	112%	95.9%	99.8%	90.2%	106%	89.5%	99.9%	96.3%	102%	–	118%	101%	115%	113%	106%	120%	–	117%	98.4%
CCCCCCCCCCCCOc1ccc(C(=O)Oc2ccc(CSP3(=O)OCC4OC(n5cnc6c(N)ncnc65)C(F)C4OP(=O)(O)OCC4OC(n5ccc(=O)[nH]c5=O)C(F)C4O3)cc2)cc1 (centres undefined)	52.1%	114%	60.8%	110%	107%	101%	109%	86.6%	71.3%	-18.4% (active)	68.3%	25.1%	109%	115%	54.2%	110%	97%	86.2%	81.6%	106%
C=CC(=O)NC(O)C(Cl)(Cl)Cl (centres undefined)	97.1%	85.5%	129%	95.6%	–	105%	102%	84.3%	120%	97.7%	–	90.8%	108%	107%	122%	98.2%	98.1%	–	97.5%	105%
CCOc1cc(/C=N\Nc2nnc(C)n2N)c(C)cc1N(CCCl)CCCl	7.77% (active)	–	29.7%	-26.6% (active)	24.1%	14.2%	14.4%	17.2%	-26% (active)	-48.9% (active)	4.43% (active)	-12.6% (active)	–	52.6%	14.6%	40.1%	12.3%	–	17%	7.67% (active)
Cc1cc(N(CCCl)CCCl)ccc1C=Nc1ccc2ccccc2c1	80.7%	84.9%	71.5%	–	72%	84.7%	63%	145%	-77.9% (active)	46%	55.3%	46.2%	–	24.4%	83.5%	–	63%	88%	86.1%	90.6%
